Screens deposited in PubChem by National Center for Advancing Translational Sciences (NCATS).
SNCA viab count: reduces viability of HEK-293 SNCA reporter cells; HEK-293-SNCA-luc viability, GF-AFC fluorescence, 24 h; Potency, µM (top dose mostly 57.1 µM), for the others: at the highest dose activity change, negative = cytotoxicity, usual class: cytotoxic; 150,000 compounds, 0.12% hits;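 also: potency is read from the fitted curve at half-maximal effect; 0% = DMSO-treated cells and -100% = medium-only wells without cells; nearly all actives have a fitted effect of over 30% in size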
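HEK-293-SNCA-luc cells (1500/well) plated 24 h, then exposed 24 h to a dilution series; GF-AFC added 30 min at 37C, fluorescence 405/540 nm; normalised to medium-only and DMSO wells, Hill fit.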
KDM5B inhibitor: KDM5B demethylase inhibition. Q9UGL1. KDM5B demethylase, FDH-coupled NADH fluorescence (FDH is formaldehyde dehydrogenase). Potency, µM (titrated, usually from 57.7 µM), most hits filed as inhibitors. AID 1347165. 220,000 compounds, 2.6% hits; also: potency is read from the fitted curve at half-maximal effect; 0% is about no effect; nearly all actives have a fitted effect of over 70% in size
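Inhibition is measured as reduced NADH fluorescence generation from FDH coupling to formaldehyde release. Truncated KDM5BΔAP at 200 nM final acts on H3K4me3 peptide (12.5 µM in substrate mix) in pH 7.5 HEPES buffer with Tween-20, 30 min, room temperature.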
IP6K1 inh: blocks human inositol hexakisphosphate kinase 1 | IP6K1 kinase, ADP-Glo luminescence, 2 h; active compounds read low | activity change, % (series mostly up to about 58 µM) | 140,000 compounds, 0.81% hits | AID 1645851; in the data active = activity change below about -25%; also: % is scaled to controls: 0 for no effect and ±100 for the full control effect
Target sequence (Q92551 whole entry, looked up): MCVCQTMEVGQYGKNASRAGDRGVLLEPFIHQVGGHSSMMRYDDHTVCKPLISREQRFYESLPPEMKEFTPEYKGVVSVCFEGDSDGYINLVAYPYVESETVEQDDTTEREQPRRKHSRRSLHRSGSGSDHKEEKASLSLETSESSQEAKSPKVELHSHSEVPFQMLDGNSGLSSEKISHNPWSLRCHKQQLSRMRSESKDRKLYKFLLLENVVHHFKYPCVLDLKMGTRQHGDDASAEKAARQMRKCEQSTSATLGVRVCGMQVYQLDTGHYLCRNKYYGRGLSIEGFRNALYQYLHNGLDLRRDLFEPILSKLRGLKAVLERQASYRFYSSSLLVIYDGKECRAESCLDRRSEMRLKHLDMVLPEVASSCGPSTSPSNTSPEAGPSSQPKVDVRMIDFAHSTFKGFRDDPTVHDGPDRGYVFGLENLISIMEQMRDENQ
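ADP-Glo luminescence measures ADP made by human IP6K1 during a 2 h RT reaction with ATP/IP6 (mix at 1.3 mM/130 uM); top library doses 57.5 and 19.1 uM final.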
SNCA expr inh: SNCA gene expression inhibition | HEK-293 SNCA-luciferase knock-in, luminescence, 24 h | Potency, µM (titrated, usually from 57.2 µM), for inactives: at the highest dose activity change, negative = inhibition, usual class: inhibitors | 140,000 compounds, 0.17% hits;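 also: potency is read from the fitted curve at half-maximal effect; plate controls were DMSO cells for no effect and cell-free wells for full effect; nearly all actives have a fitted effect of over 45% in size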
Numbers without * were called inactive; i = inactive; u = inconclusive; x = no result shown; ! = not confirmed by another sample; [ ] = remark or other dose. Rows were chosen to be rich in hits. Some 2.8% of all compounds tested hit in one or more screens of this group. Unless noted, calls follow the shape of the dose curve; as a rule, active = well fitted curve in the direction sought with a large enough effect; inconclusive = small, poorly fitted or top-dose-only effect, or another doubt; inactive = no such curve, though single readings can be large; an effect the other way counts as inactive or inconclusive.

SMILES	SNCA viab count	KDM5B inhibitor	IP6K1 inh	SNCA expr inh
CCN(Cc1ccco1)C(=O)[C@@H]1CN(c2ncccn2)C[C@H]1COC	-3%	u	2	3%
Cc1cn2nc(C(=O)NCC(C)C)cc2c(N2CCCC2)n1	6%	28µM*	14	0%
O=C(NCCC1CCN(C(=O)Nc2cc(F)cc(F)c2)CC1)c1ccccc1	-3%	i	-11	79%
COc1ncccc1-c1cccc(COc2ccc3c(cnn3CC[S+](C)(=O)[O-])c2)c1	-18%[87.6 µM]	32µM*	-6	27%[87.6 µM]
COC(=O)C1=C(C)N=C2SC=C(CC(=O)N3CCCC3)N2C1c1cccc(OC)c1OC (configuration not stated)	-9%	u	4	17%
O=C1CC2(CCN(CC3CC3)CC2)Oc2cc(Cl)ccc21	-6%[87.6 µM]	u	0	60%[87.6 µM]
COCCNc1nc2c(S(=O)(=O)c3ccc(C)cc3)nnn2c2ccccc12	9%	79µM*	-3	8%
COc1ccc(OC)c(-c2cc(-c3cccs3)nc3c(C)noc23)c1	5%[87.6 µM]	40µM*	-11	-24%[87.6 µM]
COCCNC(=O)C1(C)CN(Cc2ccccc2)Cc2ccc(N3CCOCC3)nc21 (configuration not stated)	-23%[87.6 µM]	32µM*	8	-9%[87.6 µM]
COCc1ncc(C)n1CCNC(=O)c1ccc(C)[nH]c1=O	-2%	22µM*	-16	16%
O=C(Nc1ccc2c(c1)Cc1ccccc1-2)c1ccc2c(c1)OCO2	x	i	x	x
Cc1cccc(C)c1Nc1c(-c2ccccc2O)nc2cnccn12	x	i	x	x
CC1(C)CC2(C)OC(=O)OC2(C)c2ccccc21 (configuration not stated)	x	i	x	x
Cc1ccc(NC(=O)Cn2ccn3nc(-c4ccc(F)cc4)c(CO)c3c2=O)cc1	7%	22µM*	-2	6%
CC(C)(C)NC(=O)CC1(C(=O)NCC2(c3ccccc3)CC2)CCCC1	x	i	x	x
COc1cc(C)c2c(c1C)C[C@H]([C@H](C)C(=O)O)CC2	25%[87.6 µM]	i	7	-13%[87.6 µM]
O=c1cc(N2CCOCC2)oc2c(-c3ccncc3)nccc12	-1%[87.6 µM]	35µM*	-5	-8%[87.6 µM]
CC(C)CNC(=O)c1cc(-c2ccccc2F)cc2c1OCCN2Cc1cccnc1	u	32µM*	-21	u
CCn1nccc1C(=O)N1CCCC(n2c(C)cnc2COC)C1 (configuration not stated)	1%	i	-1	3%
Cc1cc(C(C#N)c2ccc(Cl)cc2)c(Cl)cc1N (configuration not stated)	x	i	x	x
COc1ccc(CNC(=O)c2cn3ccnc(-c4ccccc4)c3n2)cc1OC	-19%	i	24	-4%
Cn1nccc1-c1cc2c(ccn2C)c(C(=O)NCc2cccnc2)n1	1%[87.6 µM]	i	32	10%[87.6 µM]
CNC(=O)c1cccnc1N1CCOC(c2ccc3cc(OC)ccc3c2)C1 (configuration not stated)	-12%	i	-1	107%
O=C(NC1CCN(c2cc(-c3ccc(Cl)cc3)[nH]n2)C1)c1ccccc1Br (configuration not stated)	1%	u	15	-14%
O=C(c1ccc2c(c1)OCO2)N1CC2(C1)C(=O)Nc1ccccc12	-2%	i	-16	-5%
SMILES	SNCA viab count	KDM5B inhibitor	IP6K1 inh	SNCA expr inh
Cc1cn2nc(C(=O)NCc3cccnc3)cc2c(N2CCCC2)n1	6%	i	-14	-21%
O=C1CC2(CCN(CC3CCCCC3)CC2)Oc2ccccc21	-7%[87.6 µM]	32µM*	10	4%[87.6 µM]
c1coc(-c2ccnc3ncnn23)c1	12%	28µM*	9	3%
COc1ccccc1-c1nc(C(=O)NCc2ccc(F)cc2)n2ccncc12	u	89µM*	-12	0%
O=C1NCc2ccccc2CC12CCN(CC1CCCCC1)CC2	-2%	i	11	-5%
O=C(Cc1c[nH]c2ccccc12)N1CCCC2(C1)Nc1cccnc1NC2=NC1CCCC1 (configuration not stated)	-13%	u	1	33%
O=C(NCc1ccc(N2CCOCC2)cc1)c1cc2c(s1)CN(C1CC1)C2	1%	11µM*	13	46%
CC(C)c1noc(-c2cccn3c(CNC(=O)CCC4CCCC4)nnc23)n1	-5%	16µM*	11	-4%
COc1ccc(S(=O)(=O)N2CCOCC2)cc1NC(=O)c1cccc(CN2CCCC2=O)c1	x	i	x	x
O=C(Nc1cn[nH]c1)C1CCCN(c2cnccn2)C1 (configuration not stated)	x	i	x	x
O=C(Nc1ccsc1)N[C@H]1C[C@H]2C(=O)NC[C@@H](CCC(=O)N3CCc4ccccc43)N2C1	6%	i	2	-2%
Cc1ccc(C(=O)NCc2nnc3ccc(-c4ccccc4)nn23)s1	-6%	u	15	-1%
COCCN1CCC2(C1)CN(C)c1ccc(C(=O)NCC3CC3)cc12 (configuration not stated)	2%[87.6 µM]	35µM*	-3	14%[87.6 µM]
CCCn1cc(-c2ccnc(NCc3cccc(C)c3)n2)c(C)n1	3%	28µM*	0	-4%
Cc1cn2nc(C(=O)NCc3ccccc3Cl)cc2c(N2CCSCC2)n1	-8%	u	-12	-15%
COCCN1Cc2ccc(NCc3ccccc3)nc2C(C)(C(=O)NC2CCOCC2)C1 (configuration not stated)	1%[87.6 µM]	11µM*	10	2%[87.6 µM]
COC(=O)NC1CCN(c2nc3ncccc3o2)CC1	1%[87.6 µM]	35µM*	-10	11%[87.6 µM]
Cc1nn(CC(=O)NCCCN2CCCCC2)c(=O)c2nc(-c3ccccc3)sc12	-3%	32µM*	3	10%
COCc1nnc2n1CCC(NC(=O)c1n[nH]c3ccccc13)CC2 (configuration not stated)	1%	28µM*	-9	3%
CN(CCc1ccccn1)c1ccc(-c2nc(COc3ccccc3)no2)cn1	-16%	28µM*	11	63%
O=c1ncn(CC2CC2)c2ccc(-c3ccc(F)cc3F)nc12	1%[87.6 µM]	32µM*	-10	88%[87.6 µM]
O=C(CSc1ccccc1)N1CCCC2(C1)Nc1cccnc1NC2=NC1CCCC1 (configuration not stated)	-19%	28µM*	7	2%
CC(=O)Nc1ccc(NC(=O)c2cc3n(n2)CC(c2ccc(Br)cc2)OC3)cc1 (configuration not stated)	-29%	u	-7	u
COc1ccc(-c2nc(-c3nnn4c3COC(c3ccccc3Cl)C4)no2)cc1 (configuration not stated)	5%	i	3	-12%
O=C(NCc1ccccc1F)c1ccc(-c2ccc(N3CCSCC3)nc2)cc1	6%	18µM*	14	40%
CCCNC(=O)CC(c1ccccc1OC)c1c[nH]c2c(CC)cccc12 (configuration not stated)	1%	32µM*	-9	-9%
